18 compounds from PubChem BioAssay (NCI) can be followed below.

Compounds without any hit were thinned out: in the full panel of roughly 83,000, 20% have a hit.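 The endpoint reported here, percent growth, reads 100 for growth as untreated, 0 for no net growth and -100 for all cells dead.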 A number with no mark means an inactive call. Active and inactive are the calls of the source. How the source made its calls: active means growth percent below 10; inactive means the rest.

Assay in all cases: NCI-60 one-dose screen, 48 h (100 = growth as untreated, 0 = no growth, -100 = all killed)
Common to all, as to details: 10 µM unless noted

For assay [1], the system named is NCI-H23 lung.
In assay [2] the test system is NCI-H322M lung.
For assay [3], the system named is HOP-62 NSCLC.
The test system of assay [4] is NCI-H460 lung.
Assay [5] concerns HOP-92 NSCLC.
Assay [6] has as its system NCI-H522 lung.
Assay [7] concerns A549/ATCC NSCLC.
The test system of assay [8] is 786-0 renal.
Assay [9] has as its system COLO 205 colon.
Assay [10] has as its system NCI-H226 lung.

On to `c1ccc(Nc2nc(-c3ccccc3)c[se]2)cc1`, for which the growth in assay [1] was 87.2%; in assay [2], 69.8%; in [3], 69.8%; in [4] it was 100%; in [5] it was 59.8%; in assay [6], 68.6%. Besides, the growth in [7] was 87.5%; in assay [8], 93%; in assay [9], 104%.
`CC1=C(O)[C@@](C)(CCCCC[C@H](C)CCCCc2ccc(O)cc2)OOC1=O`: the growth in [1] is 85.2%; in [2] it was 94.6%; in [3], 91.1%; in assay [4], 108%; in [5], 75.2%; in assay [6], 64.5%. Moreover, the growth is 96.9% in [7], 105% in [8] and 107% in assay [9].
Regarding `COc1cc([C@@H]2c3cc4c(cc3[C@H](OC(C)=O)[C@H]3COC(=O)[C@@H]23)OCO4)cc(OC)c1OC`, the growth in [1] is 0.572% (active); in [2] it was 36.3%; in assay [3] it was 10.6%; in [4], -4.08% (active); in [5] it was 27.2%; in assay [6], -34.7% (active). Also, the growth is 10.5% in assay [7], 2.27% (active) in assay [8] and -75.8% (active) in assay [9].
Take `CCN(CCO)C(Cc1ccccc1)c1ccccc1` (stereo unspecified): the growth in [1] is 93.1%; in assay [2], 106%; in [3], 96.5%; in [4], 104%; in [5] it was 100%; in [6] it was 87.9%. For the same compound, the growth in assay [7] was 103%; in assay [8], 105%; in [9] it was 102%.
On to `CC(C)[C@@H]1NC(=O)[C@]2(C)CSC(=N2)c2csc(n2)CNC(=O)C[C@@H](/C=C/CCS)OC1=O`, for which the growth in assay [1] was 8.6% (active); in assay [2] it was 7.74% (active); in assay [3], -1.73% (active); in [4], 8.13% (active); in [5], -21.5% (active); in [6], -25.2% (active). Further, the growth in [7] was -15.1% (active); in assay [8] it was 10.2%; in assay [9], -78.3% (active).
As for `Clc1ccc(CSC(Cn2ccnc2)c2ccc(Cl)cc2Cl)cc1` (stereo unspecified), the growth was 27.1% in assay [1]; 52.6% in assay [3]; 23.2% in assay [4]; -4.58% (active) in assay [5]; 34.6% in [6]; 27.5% in assay [7]. Also, the growth in assay [8] was 34.2%; in assay [9], -55.2% (active).
As to `C/C(=C\c1ccn(-c2ccc(N)cc2C(F)(F)F)n1)[C@@H]1C[C@@H]2O[C@]2(C)CCC[C@H](C)[C@H](O)[C@@H](C)C(=O)C(C)(C)[C@@H](O)CC(=O)O1`, the growth was 19.9% in assay [1]; 23.4% in [2]; 24.5% in assay [3]; 9.25% (active) in assay [4]; 57% in assay [5]; 0.465% (active) in assay [6]. The growth in assay [7] is 9.78% (active); in [8], 16.4%; in [9] it was -6.04% (active).
`CCOP(=O)(Cc1ccc(C#N)cc1)OCC`: the growth in assay [1] was 99.9%; in assay [2], 104%; in [3], 98.5%; in assay [4], 108%; in assay [5] it was 76.9%; in assay [6], 75%. Moreover, the growth in assay [7] is 91.2%; in assay [8] it was 101%; in assay [9] it was 108%.
Turning to `COc1ccc(S(=O)(=O)Nc2c(/C=C\c3cc(OC)c(OC)c(OC)c3)ccc(OC)c2O)cc1OC`, the growth in assay [1] was 33.2%; in [2] it was 44.3%; in assay [3], 71.5%; in assay [4], 5.24% (active); in assay [5], 30.5%; in [6], -9.02% (active). Further, the growth in assay [7] is 20.9%; in assay [8], 14%; in assay [9] it was -39.3% (active).
Regarding `CN1C(=O)N[C@H]2[C@@H]3NC(=O)c4ccc(Br)n4[C@@H]3C[C@]21O`, the growth in assay [1] was -14.5% (active); in assay [2] it was -6.85% (active); in assay [3] it was -31.8% (active); in assay [4], -10.6% (active); in assay [5], -9.65% (active); in assay [6], -38.2% (active). Moreover, the growth is -9.09% (active) in [7], -19.3% (active) in [8] and -49.5% (active) in [9].
Turning to `CC(=O)O[C@H](C[C@H](C(C)C)N(C)C(=O)[C@@H](NC(=O)[C@H]1CCCCN1C)C(C)C)c1nc(C(=O)NC2CCC(C(=O)O)CC2)cs1` (stereo partly specified), the growth in assay [10] is 90.6%; in assay [2] it was 72.4%; in assay [3], 47.1%; in assay [4] it was 26.7%; in [5], 38%; in assay [6] it was -6.59% (active). Moreover, the growth in [7] is 57.8%; in assay [8], 46%; in [9], 32.6%.
Consider `COc1ccc(/C=C\c2cc(OC)c(OC)c(OC)c2)cc1NC(=O)/C=C/c1ccc(OC)c(OC)c1`, for which the growth was 0.102% (active) in assay [1]; 68.2% in assay [2]; 39.5% in [3]; 22% in assay [4]; 115% in assay [5]; 11.1% in assay [6]. Moreover, the growth is 41.7% in [7], 35.7% in assay [8] and -4.78% (active) in assay [9].
`Fc1ccc(C2=CCNCC2)cc1`: the growth in [1] was 50.2%; in assay [2], 111%; in assay [3] it was 112%; in assay [4], 99.5%; in [5], 119%; in assay [6] it was 63.1%. The values for the growth in assay [7], in [8] and in [9] were 113%, 78.8% and 103%, respectively.
Take `CC12CCC3C(C=CC4=C(N)C(=O)CCC43C)C1CCC2=O` (stereo unspecified): the growth in [1] was 74.1%; in assay [2] it was 88.4%; in [3], 112%; in [4], 83.8%; in [5] it was 61.9%; in [6] it was 76.6%. Further, the growth in assay [7] was 103%; in [8], 89.3%; in assay [9], 121%.
As for `O=[N+]([O-])c1cnc[nH]1`, the growth in [10] was 105%; in [2], 121%; in assay [3], 106%; in assay [4], 108%; in assay [5], 93.7%; in [6], 106%. Besides, the growth in assay [7] is 103%; in assay [8] it was 112%; in assay [9] it was 119%.
Turning to `COc1cc2c(cc1OCCCn1c(-c3ccccn3)nc3ccccc31)N=C[C@@H]1CCCN1C2=O`, the growth was 15% in assay [1]; 25.7% in [2]; 18% in assay [3]; -22.7% (active) in assay [4]; -59.6% (active) in assay [5]; -5.46% (active) in assay [6]. Besides, the growth is 20% in [7], -33.7% (active) in assay [8] and 9.33% (active) in [9].
For the compound `Clc1cccc(N2COOC3(OOC2)C2CC4CC(C2)CC3C4)c1`, the growth in assay [1] was 49%; in [2], 99.6%; in [3], 73%; in assay [4], 87.2%; in assay [5], -7.89% (active); in [6] it was 2.67% (active). Also, the growth was 76% in assay [7], 7.65% (active) in [8] and 111% in assay [9].
With `COc1ccc(C/C(C)=C(\c2ccc(OCCN3CCOCC3)cc2)c2ccc(OC(=O)Cc3ccccc3)cc2)cc1`, the growth is -18.3% (active) in assay [1]; -8.3% (active) in assay [2]; -74.1% (active) in assay [3]; -73.3% (active) in [4]; -76.7% (active) in [5]; -87.6% (active) in assay [6]. Further, the growth was 0.132% (active) in assay [7], -94.7% (active) in [8] and -90.1% (active) in assay [9].
